Shown is part of a subset that was picked to be rich in hits.
Shiga inhibitor = blocks Shiga toxin action in Vero cells | Vero cells, Shiga toxin protein synthesis inhibition reporter | inhibition, % at 38.7 µM | 290,000 tested, 9.2% active | AID 2315; in the data active = inhibition mostly above about 28%, no sharp cut-off; inactive = mostly below about 43%; note: 0% is about no effect
TbPYK inhibitor = blocks Trypanosoma brucei pyruvate kinase; Potency, µM (highest dose often 76.8 µM), inactives show at the top dose activity, negative = inhibition, hits mostly inhibitors; 410,000 tested, 0.12% active; AID 624173; TbPYK enzyme, Kinase-Glo Plus ATP luminescence, 45 min; Q57TT1; note: potency is the fitted concentration of half-maximal effect; % is set by controls: 0 for no effect and ±100 for the full control effect; nearly all actives have a fitted effect of over 50% in size
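ADP (130 uM final) triggers the TbPYK reaction after compound addition; incubation is 45 min at room temperature. Kinase-Glo Plus is then added and luminescence imaged. Normalized data are fitted to concentration-effect curves.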
LmPK inhibitor = blocks Leishmania mexicana pyruvate kinase activity; Q27686; purified LmPK, Kinase-Glo ATP luminescence, 1 h; Potency, µM (highest dose often 57.5 µM), for the others: top-dose activity change, negative = inhibition, actives largely listed as inhibitors; 290,000 tested, 0.37% active; AID 1721; note: potency is the fitted concentration of half-maximal effect; % is set by controls: 0 for no effect and ±100 for the full control effect
Target sequence (Q27686 whole entry, looked up): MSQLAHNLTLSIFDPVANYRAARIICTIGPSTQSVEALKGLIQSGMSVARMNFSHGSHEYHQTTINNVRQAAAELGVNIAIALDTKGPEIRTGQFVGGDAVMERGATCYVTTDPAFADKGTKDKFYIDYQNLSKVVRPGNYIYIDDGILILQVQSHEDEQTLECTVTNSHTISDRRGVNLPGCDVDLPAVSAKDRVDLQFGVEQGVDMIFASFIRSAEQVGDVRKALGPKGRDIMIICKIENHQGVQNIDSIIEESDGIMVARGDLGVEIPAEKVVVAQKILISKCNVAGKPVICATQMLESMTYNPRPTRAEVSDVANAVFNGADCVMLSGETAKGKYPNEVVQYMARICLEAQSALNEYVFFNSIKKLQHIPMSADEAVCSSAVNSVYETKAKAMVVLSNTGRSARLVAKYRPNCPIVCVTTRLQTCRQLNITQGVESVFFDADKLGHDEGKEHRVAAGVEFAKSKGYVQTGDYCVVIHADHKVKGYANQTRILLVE
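Purified LmPK (0.1 nM) with 0.5 mM PEP and 0.1 mM ADP in imidazole buffer pH 7.2 with MgCl2/KCl, 1 h at room temperature. ATP formed was read by luciferase luminescence and normalized to no-enzyme and uninhibited controls.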
Giardia FBPA inh = inhibitors of Giardia lamblia fructose-1,6-bisphosphate aldolase. AID 2451. purified Giardia FBPA. 290,000 tested, 0.71% active. Potency, µM (titrated, usually from 59.6 µM), for inactives: at the highest dose activity, negative = inhibition, usual class: inhibitors. A8B2U2; note: potency is the fitted concentration of half-maximal effect; % is set by controls: 0 for no effect and ±100 for the full control effect; nearly all actives have a fitted effect of over 55% in size
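Giardia FBPA (40 nM reagent) was preincubated 10 min at RT with compound (up to 57.5 uM final), then substrate plus GAPDH/TPI/NAD/arsenate coupling system with diaphorase/resazurin was added; resorufin fluorescence (525/598 nm) was read after 20 min.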
CHX counter = counter-screen for Shiga toxin inhibitors: cycloheximide protein synthesis inhibition; cell reporter, cycloheximide protein synthesis inhibition counterscreen; max response, %; 300,000 tested, 12% active; AID 2314; in the data active = max response mostly above about 13%, no sharp cut-off; inactive = mostly below about 14%; note: read at 38.3 µM for the half of the compounds with a filed dose; 0% is about no effect
Sm TGR inh = S. mansoni TGR enzyme inhibition. 360,000 tested, 3% active. AID 485364. purified TGR, DTNB reduction, TNB absorbance 405 nm. Q962Y6. Potency, µM (series often up to 114 µM), for inactives: at the highest dose activity change, negative = inhibition, most hits filed as inhibitors; note: potency is the fitted concentration of half-maximal effect; % is set by controls: 0 for no effect and ±100 for the full control effect; nearly all actives have a fitted effect of over 60% in size
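TGR 20 nM + NADPH 100 uM (dispensed conc.), cpd preinc 15 min RT; start with NADPH (500 uM addition) then DTNB (15 mM addition). Kinetic TNB absorbance, 405 nm filter. Four-parameter Hill fit across titration.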
* marks the source's active call; other numbers are inactive results; u = inconclusive; x = not tested or not shown; ! = not confirmed by another sample; [ ] = dose if it differs, or a comment. Unless noted, calls come from the whole dose curve; as a rule, active = well fitted curve in the direction sought with a large enough effect; inconclusive = small, poorly fitted or top-dose-only effect, or another doubt; inactive = no such curve, though single readings can be large; an effect the other way counts as inactive or inconclusive.

SMILES	Shiga inhibitor	TbPYK inhibitor	LmPK inhibitor	Giardia FBPA inh	CHX counter	Sm TGR inh
CC(C)c1ccc2c(c1)CCC1C(C)(C(N)=O)CCCC21C (stereo not drawn)	x	x	x	-1%	x	x
Cc1ccc(NC(=O)N2CCN(c3cc(-c4noc(C)n4)ccc3C)CC2)c(F)c1	x	1%	x	x	x	12%
Cn1c(=O)c2ncn(CC(=O)Nc3cccc(-c4nc5ccccc5s4)c3)c2n(C)c1=O	118*	u	-13%	2%	53*	1%
Cc1ccccc1-c1nnc(Cc2ccccc2)o1	138*	0%	-8%	-1%[12.9 µM]	41*	0%
O=C(OCC(=O)N1CCc2ccccc21)c1ccccc1	118*	0%	-25%	0%	43*	8%
CCOC(=O)c1sc(NC(=O)Nc2cccc(Cl)c2)cc1C	108*	-1%	2%	0%	62*	8%
Cc1ccccc1Cn1nnc(C(=O)Nc2cccc(C)c2C)c1N	30	-2%	0%	-1%	30*	0%
COC(CNC(=O)c1ccc(CS(=O)(=O)c2ccc(C)cc2)o1)OC	-5	4%	2%	-2%	-3	3%
O=C(CN1CCN(C(=O)c2ccco2)CC1)Nc1ccc2c(c1)OCCO2	91*	-20%	-2%	-2%	27*	-33%
COc1ccc(OCC(=O)Nc2ccc3c(c2)nc2n3CCSC2)cc1	21	-2%	-2%	7%	-3	u
Cc1ccc(SCC(=O)N2CCN(c3ccccn3)CC2)cc1	52*	-1%	0%	3%	18*	-16%
COc1cccc(/C=N/NC(=S)Nc2cccc(C(=O)O)c2)c1	95*	-1%	0%	u	36*	4%
O=C(Nc1ccc([N+](=O)[O-])cc1)c1cccc([N+](=O)[O-])c1	x	4%	x	x	x	x
COc1ccc(COc2cc(-c3cccc(OC)c3)nc3ccc(N)cc23)cc1	61*!	-4%	9%	-10%[89.2 µM]	37*!	3%
CC(=O)c1sc(NC(=O)CCS(=O)(=O)c2ccc(C)cc2)nc1C	x	2%	x	x	x	35µM*
COc1ccccc1C(=O)Nc1c(C)cc(Br)cc1C	18	1%	1%	4%	11	1%
COc1ccc(C2CC(c3ccccc3)=NN2C(=O)CSc2ncccn2)cc1 (stereo not drawn)	8	-7%	0%	16%	-3	7%
Cc1cc(C(=O)CSc2nnc(Cc3ccccc3)o2)c(C)n1Cc1ccc2c(c1)OCO2	8	1%	5%	2%	-1	-30%
CCOC(=O)N1CCN(C(=O)c2ccc3nc(N4CCCCC4)sc3c2)CC1	18	3%	-3%	1%	14*	2%
O=C(c1ccccc1)n1nc(-c2ccccc2)nc1NCc1ccc(F)cc1	x	8%	x	x	x	2%
CN1CCN(C2CN(Cc3ccc(F)cc3)S(=O)(=O)C2)CC1 (stereo not drawn)	x	1%	x	x	x	x
COc1ccc2oc(=O)c(C(=O)Nc3cccc(C(=O)O)c3)cc2c1	x	-8%	x	x	x	-4%
C/C(=N\NC(=O)c1ccccn1)c1ccc(C(=O)O)s1	74*	x	16µM*	u	45*	x
CCOc1ccc(N(Cc2ccc(OC)c(OC)c2)C(=O)c2ccco2)cc1	49	0%	2%	1%	9	2%
COc1cccc(-c2cc(C(=O)Nc3cccnc3Cl)no2)c1	10	3%	-3%	-1%	10	5%
SMILES	Shiga inhibitor	TbPYK inhibitor	LmPK inhibitor	Giardia FBPA inh	CHX counter	Sm TGR inh
COc1cc(O)oc1C=Nc1ccc(Cl)cc1	20	-2%	-3%	0%	15	-10%
COCCNC(=S)N/N=C(\C)c1cc2ccccc2o1	25*	-18%	3%	3%	9	-12%
N#C/C(=C\c1ccc(Cl)cc1)c1nc2ccccc2[nH]1	x	2%	x	x	x	-2%
CCc1cccc(C)c1NC(=O)C1C2CCC(O2)C1C(=O)O (stereo not drawn)	-4	-3%	-10%	-1%	-4	-6%
CCOC(=O)c1nnn(CC(=O)Nc2cc(C)cc(C)c2)c1C(=O)OCC	x	2%	x	x	x	0%
O=C(COc1cccc2cccnc12)N1CCc2ccccc21	63*	1%	-2%	-20%	18*	x
C/C(=N\Nc1nc2ccccc2[nH]1)c1ccc(C)o1	30*	0%	-12%	-10%	38*	0%
O=C(NCc1ccccc1Cl)c1ccc(Nc2nc3ccccc3n3nnnc23)cc1	11	4%	x	x	9	3%
Cc1noc(C)c1C(=O)NNc1ccc(C(C)C)cc1	-7	-2%	7%	5%	8	20µM*
CC1(C)CC(=O)C(Sc2ccccc2[N+](=O)[O-])=C(O)C1	-4	4%	3%	-3%	-2	-30%
O=C(N/N=C\c1cc2c(cc1Cl)OCO2)c1cccnc1	12	0%	-4%	1%	10	-11%
CCC1Oc2ccc(Cl)cc2N(CC(=O)NCCc2ccc(Cl)cc2)C1=O (stereo not drawn)	x	-3%	x	x	x	9%
COc1ccc(/C=N/NC(=O)Cc2ccc(Cl)cc2)cc1OC	21	4%	4%	3%	1	-10%
O=C1CCCC2=C1C(c1cccc(O)c1)c1c(ccc3ncccc13)N2 (stereo not drawn)	-19	-4%	2%	-7%	7	32µM*
Cc1ccsc1/C=C1/C(=O)NN(c2ccccc2)C1=O	82*	-1%	u	u	40*	1%
O=C(CCN1CCOCC1)Nc1ccc2c(c1)CCC2	17	4%	-3%	1%	12	-22%
Cc1nn(C(C)C(=O)NC2CCCCC2)c(=O)c2nn(-c3ccccc3)c(C)c12 (stereo not drawn)	-3	-3%	-13%	x	12	0%
COc1cc(N2CCCC2)c(OC)cc1/C=c1/sc2nc3ccccc3n2c1=O	13	x	-7%	-15%	-2	-1%
Clc1nnc2c3ccccc3ccn12	x	-7%	x	x	x	x
Fc1ccccc1C1CC(c2ccco2)=Nc2ccccc2S1 (stereo not drawn)	104*	-14%	1%	u	49*	8.9µM*
N#C/C(=C\c1ccco1)c1nc2ccccc2s1	110*	-10%	-17%	-4%	70*	-2%

Screening data from PubChem.
